Where “and” joins values, the source holds several entries; their conditions need not be identical. Identical values can stand only once. Results filed as inconclusive are left out. Calls of active or inactive are those of the source. Unless noted, the call rests on the fitted dose curve; in most records, active means well fitted curve in the direction sought with a large enough effect; inconclusive means small, poorly fitted or top-dose-only effect, or another doubt; inactive means no such curve, though single readings can be large; an effect the other way counts as inactive or inconclusive.
What was measured:
[1] = qHTS assay for environmental chemicals that activate the Aryl hydrocarbon Receptor (AhR) signaling pathway (AID 651777); settings: 1A2-DRE human hepatoma cells, luciferase, 24 h; activation: stronger effect = higher value; further: nearly all actives have a fitted effect of over 15% in size; further: potency means the concentration at half of the fitted maximal effect; on activation: % of control where 0% means no effect
In short: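 1A2-DRE human hepatoma reporter line; 1,200 cells/well; cmpd or DMSO 24 h, 37 C/5% CO2; One-Glo 30 min RT; luciferase lum.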

[2] = target: Peroxisome proliferator-activated receptor alpha (Homo sapiens) (UniProt Q07869); assay: qHTS assay for small molecule agonists of the peroxisome proliferator-activated receptor alpha (PPARalpha) signaling pathway (AID 651778); settings: PathHunter PPARalpha complementation, chemiluminescence, 6 h; max response: stronger effect = higher value; further: potency means the concentration at half of the fitted maximal effect; on max response: % of control where 0% means no effect
In short: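 Cells plated at 2,000/well and held overnight at 37 C, 5% CO2, then compound added by pin tool for 6 hr; after PathHunter detection reagent and 60 min at room temperature, chemiluminescence from enzyme complementation was read.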

[3] = target: Arylsulfatase A (Homo sapiens) (UniProt P15289); assay: qHTS screen for enhancers of Arylsulfatase A (ASA1): LOPAC Validation Assay (AID 720538); further: 0% is about no effect
In short: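 First, ASA-I179S fibroblasts from an MLD patient adhered for 6 hrs. Next, compounds were added for 48h. Then pNCS substrate (0.5mM final) with lysis buffer reacted 14h at room temperature before NaOH stop and fluorescence measurement.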

[4] = qHTS assay for small molecule agonists of the antioxidant response element (ARE) signaling pathway measured by Nrf2-dependant transcriptional activity - cell viability counter screen (AID 720653; active means well fitted curve in the direction sought with a large enough effect in the repeat runs; an effect the other way counts as inactive or inconclusive; further: potency means the concentration at half of the fitted maximal effect; on max response: on the % scale 0 is the no-effect control and ±100 the full control effect); settings: ARE-bla HepG2 viability, CellTiter-Glo ATP luminescence, 16 h; max response: stronger effect = lower value
In short: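 ARE-bla HepG2 cells (2,000/well) rested 5 hrs at 37C/5% CO2, then exposed to compounds in DMSO for 16 hrs. Viability was read in the same wells as intracellular ATP by luminescence, 30 min at room temperature after reagent addition.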

[5] = target: T1, Hexokinase-4 (Homo sapiens) + Glucokinase regulatory protein (Homo sapiens) (UniProt P35557+Q14397); assay: qHTS assay for inhibitors of recombinant human GCK-GKRP interaction: Diaphorase-coupled assay (AID 743205)
In short: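 Inhibitors of the GCK–GKRP complex relieve GKRP suppression of GCK, detected through a G6PDH–diaphorase cascade reducing resazurin. Human GST-GCK and FLAG-GKRP are used at 10 nM with 5 mM glucose and 0.4 mM ATP.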

[6] = target: T1, Hexokinase-4 (Homo sapiens) + Glucokinase regulatory protein (Homo sapiens); assay: qHTS assay for inhibitors of recombinant human GCK-GKRP interaction: ADP-Glo assay (AID 743206);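 further: plate controls were DMSO plus enzyme for no effect and no enzyme for full effect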
In short: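 Pin-transferred compounds meet a 15 nM GST-GCK/15 nM FLAG-GKRP/2 uM S6P mix (dispense concentrations). ATP is then added to 0.4 mM final with 5 mM glucose, and the reaction runs 60 min at room temperature. ADP is quantified luminescently.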

[7] = target: T1, Hexokinase-4 (Homo sapiens) + Glucokinase regulatory protein (Homo sapiens); assay: qHTS assay for inhibitors of recombinant human GCK-GKRP interaction: HTRF assay (AID 743207);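 further: 0% = DMSO with GCK present and -100% = DMSO wells lacking GCK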
In short: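 Steps: dispense GCK–GKRP complex (5 nM each, GST- and FLAG-tagged) with 2 uM S6P; pin in compounds; add XL665/Eu-cryptate-labelled antibodies; incubate 60 min at room temperature; read time-resolved FRET at 665 and 615 nm.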

[8] = qHTS assay for small molecule activators of the nuclear factor-kappa B (NF-kB) signaling pathway (AID 651749; active means well fitted activation curve with a large enough effect in the signal ratio; the % refers to the signal ratio; further: series mostly up to about 77 µM; % of control where 0% means no effect); settings: NF-kB-bla ME-180 cells, beta-lactamase FRET ratio, 16 h; stronger effect = higher value
In short: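 Human ME-180 cervical cells with an NF-kB-bla construct; compounds added via 23 nL pin transfer, DMSO as vehicle; incubation 16 hr. Reporter activity measured by FRET disruption.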

[9] = target: Tyrosine-protein kinase Yes (Homo sapiens) (UniProt P07947); assay: qHTS for small molecule inhibitors of Yes1 kinase: Primary Screen (AID 686947);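 further: plate controls were DMSO with enzyme for no effect and no-enzyme DMSO wells for full effect; nearly all actives have a fitted effect of over 60% in size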
In short: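 ADP-Glo luminescence reports ADP formed by 4 nM Yes1 phosphorylating poly(E4Y) (0.3 mg/mL) with 0.1 mM ATP for 60 min at room temperature, following 20 min compound preincubation; normalised between DMSO wells with and without enzyme.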

[10] = qHTS for small molecule inhibitors of Yes1 kinase: Counter Assay (AID 686950);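 further: no kinase present so only ADP-Glo detection of a fixed ADP amount is tested; luminescence from ADP-Glo reporting ADP in a fixed ATP and ADP mixture; series mostly up to about 77 µM; 0% = DMSO wells with ATP plus ADP and -100% = ATP-only wells without ADP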
In short: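 Measuring interference with ADP-Glo, the assay ran 60 min at room temperature on an ATP/ADP mix lacking enzyme. Values were normalized to ATP-plus-ADP (maximum) and ATP-only (minimum) DMSO controls.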

[11] = qHTS Assay for Identifying Gametocytocidal Compounds (AID 743244); further: potency means the concentration at half of the fitted maximal effect;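 on max response: on the % scale 0 is the no-effect control and ±100 the full control effect; actives lower the fluorescent signal which means gametocytes are killed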; settings: P. falciparum 3D7 stage III-V gametocytes, alamarBlue, 72 h; max response: stronger effect = lower value
In short: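 Stage III–V gametocytes of P. falciparum 3D7 were seeded at 20,000 cells/well onto pre-dispensed compounds. After 72 h, 37 °C, 5% CO2, alamarBlue was added for another 24 h.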

[12] = qHTS assay for small molecule disruptors of the mitochondrial membrane potential - 1 hr assay (AID 651754; calls by dose curve; further: nearly all actives have a fitted effect of over 35% in size; further: potency means the concentration at half of the fitted maximal effect)
In short: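 Mitochondrial potential in living HepG2 cells after 1 hr compound treatment at 37C was read with Mito-MPS dye added for a further 30 min. Red aggregate and green monomer fluorescence were measured; loss of potential leaves dye as cytoplasmic monomers.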

[13] = qHTS assay for small molecule disruptors of the mitochondrial membrane potential - 5 hr assay (AID 651755; calls by dose curve; further: nearly all actives have a fitted effect of over 40% in size; further: potency means the concentration at half of the fitted maximal effect)
In short: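 Seed HepG2 overnight, add compound, incubate 5 hr at 37C and 5% CO2, stain 30 min with Mito-MPS, then measure monomer (490/535 nm) and aggregate (540/590 nm) fluorescence.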

[14] = qHTS assay for small molecule antagonists of the retinoid-related orphan receptor gamma (ROR-gamma) signaling pathway - cell viability counter screen (AID 720652; active means well fitted curve in the direction sought with a large enough effect in the repeat runs; an effect the other way counts as inactive or inconclusive;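 further: potency means the concentration at half of the fitted maximal effect; compound exposure lasted 16 hr before ATP read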)
In short: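 Cytotoxicity counter screen: intracellular ATP (CellTiter-Glo luminescence) measured in the doxycycline-induced CHO RORE-luciferase reporter line after 16 hr compound exposure at 37 C, 5% CO2.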

[15] = target: Tumor necrosis factor (Homo sapiens) (UniProt P01375); assay: qHTS assay to identify small molecules that stimulate Tumor Necrosis Factor-alpha (TNF-alpha) secretion (AID 651757; active means well fitted curve in the direction sought with a large enough effect in the signal ratio; the % refers to the signal ratio; further: 0% is about no effect)
In short: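 Secreted TNF-alpha quantified by TR-FRET sandwich of two labeled anti-TNF-alpha antibodies, incubated 3 hr at room temperature. Preceded by 17 hr, 37 C compound treatment of THP-1 cells at 3000 cells/well.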

[16] = qHTS for compounds that reverse cellular toxicity of Amyloid beta (A-beta) peptide in yeast: LOPAC Validation Assay (AID 720559);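 further: plate controls were DMSO for no effect and equimolar ferric chloride plus clioquinol rescue for full effect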
In short: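 Activity is expressed relative to DMSO and an equimolar ferric chloride/clioquinol mix. Compounds were pinned into medium with A-beta-expressing yeast, grown 48 hr at 30 C, then read by absorbance at 600 nm.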

[17] = qHTS for Activators of Parkin Expression: LOPAC Validation Assay (NLuc Reporter) (AID 720572;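 further: 0% = DMSO and 100% = positive control compound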)
In short: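 Cells harboring the Parkin-promoter coincidence reporter were treated for 24 h at seven concentrations. NLuc output was measured sequentially after the FLuc channel and scaled between DMSO and positive control values.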

[18] = qHTS for Activators of Parkin Expression: LOPAC Validation Assay (FLuc Reporter) (AID 720573;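 further: 0% = DMSO and 100% = positive control compounds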)
In short: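 A neuronal cell line harbouring FLuc and NLuc reporters behind the Parkin promoter was exposed to compounds for 24 h. Firefly luciferase signal, measured after 10 min with detection reagent, was scaled to DMSO and positive-control wells.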

[19] = qHTS assay to identify small molecules that stimulate interleukin-8 (IL-8) secretion (AID 651758; active means well fitted activation curve with a large enough effect in the signal ratio; the % refers to the signal ratio; further: 0% is about no effect)
In short: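 Quantitative HTS in THP-1 monocytic cells at 2000 cells per well, with 16 hrs compound incubation at 37 C. IL-8 in the medium was then quantified by HTRF immunoassay, read after 1-3 hrs at room temperature.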

Sequence of Peroxisome proliferator-activated receptor alpha (Homo sapiens) (Q07869 whole entry, looked up): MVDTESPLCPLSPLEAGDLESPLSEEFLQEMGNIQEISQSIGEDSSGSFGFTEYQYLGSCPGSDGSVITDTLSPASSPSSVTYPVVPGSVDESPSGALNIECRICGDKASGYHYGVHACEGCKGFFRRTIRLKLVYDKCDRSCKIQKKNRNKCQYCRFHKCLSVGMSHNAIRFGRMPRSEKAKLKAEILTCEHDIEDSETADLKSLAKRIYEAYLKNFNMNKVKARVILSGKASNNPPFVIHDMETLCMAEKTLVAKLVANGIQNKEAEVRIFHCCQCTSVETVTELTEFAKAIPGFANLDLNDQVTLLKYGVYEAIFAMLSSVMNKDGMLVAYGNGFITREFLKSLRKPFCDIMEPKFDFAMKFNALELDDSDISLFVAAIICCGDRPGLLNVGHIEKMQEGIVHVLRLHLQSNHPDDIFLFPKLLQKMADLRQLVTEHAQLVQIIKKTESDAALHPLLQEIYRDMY
Sequence of Tyrosine-protein kinase Yes (Homo sapiens) (P07947 whole entry, looked up): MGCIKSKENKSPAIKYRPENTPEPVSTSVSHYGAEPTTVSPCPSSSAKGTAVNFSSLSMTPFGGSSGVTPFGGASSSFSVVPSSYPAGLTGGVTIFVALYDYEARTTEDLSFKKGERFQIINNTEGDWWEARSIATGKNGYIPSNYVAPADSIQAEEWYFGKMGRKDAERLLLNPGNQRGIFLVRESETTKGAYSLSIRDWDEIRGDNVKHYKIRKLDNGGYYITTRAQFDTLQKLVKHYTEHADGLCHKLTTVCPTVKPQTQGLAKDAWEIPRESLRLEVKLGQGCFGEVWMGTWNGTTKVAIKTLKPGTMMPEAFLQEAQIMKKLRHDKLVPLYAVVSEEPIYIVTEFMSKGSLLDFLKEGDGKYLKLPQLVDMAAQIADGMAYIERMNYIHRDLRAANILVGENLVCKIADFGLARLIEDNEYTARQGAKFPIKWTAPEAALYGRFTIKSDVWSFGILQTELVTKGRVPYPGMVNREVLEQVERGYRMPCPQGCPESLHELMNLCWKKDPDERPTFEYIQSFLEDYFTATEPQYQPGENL
T1 sequence (P35557 whole entry, looked up): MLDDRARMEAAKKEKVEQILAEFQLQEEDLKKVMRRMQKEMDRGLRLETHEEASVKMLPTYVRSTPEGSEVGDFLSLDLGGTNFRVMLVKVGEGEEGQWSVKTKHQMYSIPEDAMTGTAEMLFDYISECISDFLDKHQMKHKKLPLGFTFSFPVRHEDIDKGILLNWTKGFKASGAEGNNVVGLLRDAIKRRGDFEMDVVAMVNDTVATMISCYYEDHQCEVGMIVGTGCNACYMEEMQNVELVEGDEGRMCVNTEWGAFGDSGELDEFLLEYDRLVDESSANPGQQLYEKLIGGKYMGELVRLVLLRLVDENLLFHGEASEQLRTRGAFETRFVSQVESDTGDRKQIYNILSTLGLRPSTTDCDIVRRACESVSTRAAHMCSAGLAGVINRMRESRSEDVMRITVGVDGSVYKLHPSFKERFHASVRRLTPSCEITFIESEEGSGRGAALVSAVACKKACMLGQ
T1 sequence (Q14397 whole entry, looked up): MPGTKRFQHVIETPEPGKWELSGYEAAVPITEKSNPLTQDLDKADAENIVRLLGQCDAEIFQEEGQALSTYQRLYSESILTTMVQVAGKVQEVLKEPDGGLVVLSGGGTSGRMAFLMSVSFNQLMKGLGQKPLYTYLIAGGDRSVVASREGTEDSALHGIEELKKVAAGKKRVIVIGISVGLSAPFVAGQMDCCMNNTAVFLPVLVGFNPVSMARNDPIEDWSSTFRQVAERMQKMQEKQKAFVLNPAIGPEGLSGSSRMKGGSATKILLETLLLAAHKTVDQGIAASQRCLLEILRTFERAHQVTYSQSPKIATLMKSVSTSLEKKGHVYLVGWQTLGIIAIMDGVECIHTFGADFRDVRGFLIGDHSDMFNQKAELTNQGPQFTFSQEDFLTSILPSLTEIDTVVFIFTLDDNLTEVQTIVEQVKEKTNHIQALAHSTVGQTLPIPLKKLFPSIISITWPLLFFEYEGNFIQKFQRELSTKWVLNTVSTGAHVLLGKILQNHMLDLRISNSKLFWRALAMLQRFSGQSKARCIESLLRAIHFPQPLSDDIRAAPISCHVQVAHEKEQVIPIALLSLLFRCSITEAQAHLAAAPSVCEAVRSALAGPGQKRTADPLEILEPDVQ
Sequence of Arylsulfatase A (Homo sapiens) (P15289 whole entry, looked up): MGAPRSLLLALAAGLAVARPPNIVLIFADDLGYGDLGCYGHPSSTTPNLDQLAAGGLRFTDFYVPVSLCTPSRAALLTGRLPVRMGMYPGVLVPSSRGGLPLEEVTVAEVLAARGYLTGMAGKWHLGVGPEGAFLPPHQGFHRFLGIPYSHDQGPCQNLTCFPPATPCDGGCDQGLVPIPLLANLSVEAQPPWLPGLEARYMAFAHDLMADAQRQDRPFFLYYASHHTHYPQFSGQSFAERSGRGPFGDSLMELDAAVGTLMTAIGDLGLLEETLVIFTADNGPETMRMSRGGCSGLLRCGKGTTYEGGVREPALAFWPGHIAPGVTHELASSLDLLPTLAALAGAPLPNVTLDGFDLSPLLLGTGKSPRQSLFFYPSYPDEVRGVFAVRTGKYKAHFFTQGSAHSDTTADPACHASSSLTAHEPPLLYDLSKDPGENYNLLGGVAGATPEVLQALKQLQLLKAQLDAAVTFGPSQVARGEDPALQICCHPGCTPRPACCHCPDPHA
Sequence of Tumor necrosis factor (Homo sapiens) (P01375 whole entry, looked up): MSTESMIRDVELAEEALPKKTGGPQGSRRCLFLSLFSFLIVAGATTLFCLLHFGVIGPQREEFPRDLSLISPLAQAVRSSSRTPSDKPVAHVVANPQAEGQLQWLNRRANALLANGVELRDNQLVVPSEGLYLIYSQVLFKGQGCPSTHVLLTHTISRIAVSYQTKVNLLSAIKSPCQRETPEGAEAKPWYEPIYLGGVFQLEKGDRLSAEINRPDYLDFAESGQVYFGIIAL

O=c1[nH]c2ccccc2n1C1CCN(CCCC(c2ccc(F)cc2)c2ccc(F)cc2)CC1
inactive: activation [1] 1.32% | max response [2] -0.751% | Potency [3] | outcome [5] | outcome [6] | outcome [7]
active: Potency [4] 50.1 µM

Cc1cc(SCc2sc(-c3ccc(C(F)(F)F)c(F)c3)nc2C)ccc1OCC(=O)O
inactive: activation [8] -3.79% | activation [1] 14.6% | Potency [9] | outcome [10] | max response [4] -1.47% | max response [11] 27.5%
active: Potency [2] 2 µM

O=c1oc2ccccc2c(O)c1C(CC(O)c1ccc(-c2ccc(Br)cc2)cc1)c1ccccc1 (stereo not drawn)
inactive: activation [8] -6.71% | activation [1] -0.116% | max response [2] -1.05% | max response [4] -8.71% | max response [11] -15.4%

CN(C)CCN(C)CCc1ccc(Cl)c(Cl)c1
inactive: Potency [9] | outcome [10]

NC(=Nc1ccccc1)Nc1ccccc1
inactive: max response [4] 3.18%
active: Potency [1] 11.2 µM

CC(=O)Oc1ccccc1C(=O)Nc1ncc([N+](=O)[O-])s1
active: Potency [12] 7.5 µM | Potency [13] 6.68 µM | Potency [1] 0.708 µM | Potency [14] 5.96 µM
inactive: max response [11] 33.5%

C[C@H]1O[C@@H](O[C@H]2[C@@H](O)C[C@H](O[C@H]3[C@@H](O)C[C@H](O[C@H]4CC[C@@]5(C)[C@H](CC[C@@H]6[C@@H]5CC[C@]5(C)[C@@H](C7=CC(=O)OC7)CC[C@]65O)C4)O[C@@H]3C)O[C@@H]2C)C[C@H](O)[C@@H]1O
inactive: activation [8] -1.01% | max response [2] -0.744% | max response [11] -3.93%

Clc1ccc(COC(Cn2ccnc2)c2ccc(Cl)cc2Cl)cc1 (stereo not drawn)
inactive: outcome [15] | max response [2] -5.88% | max response [4] -7.45%
active: Potency [11] 10 µM

Cn1cc(C2=C(c3cn(C4CCN(Cc5ccccn5)CC4)c4ccccc34)C(=O)NC2=O)c2ccccc21
inactive: Potency [9] | outcome [10]

CC(C)(C)CC(C)(C)c1ccc(O)cc1
active: Potency [2] 25.1 µM
inactive: max response [4] -9.38% | max response [11] -7.21% and 8.2%

C[C@@H]1O[C@@H](O[C@H]2C[C@@H](O)[C@]3(CO)[C@H]4[C@H](O)C[C@]5(C)[C@@H](C6=CC(=O)OC6)CC[C@]5(O)[C@@H]4CC[C@]3(O)C2)[C@H](O)[C@H](O)[C@H]1O
inactive: activation [1] 6.71% | max response [2] -0.456% | Potency [3] | outcome [16] | outcome [17] | outcome [18] | outcome [5] | outcome [6] | outcome [7] | max response [11] -6.85% and -3.14% and -2.93%

C[C@]12C/C(=C/O)C(=O)C[C@@H]1CC[C@@H]1[C@@H]2CC[C@@]2(C)[C@H]1CC[C@]2(C)O
inactive: Potency [12] | Potency [13] | outcome [15] | Potency [19] | activation [1] 1.36% and 0.159% | max response [2] -0.191% and -0.334% | max response [4] 3.17% and 10.2% | max response [11] 18.9%
